{"source": "PubChem BioAssay AID1159580", "about": "(chemical genetic matrix, 2015)", "experiment": "chemical genetic growth profiling, strain panel (AID 1159580);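 further: tested at 20 µM; growth read once vehicle control cultures reached saturation at 30 °C; 1 = growth at the plate median or of vehicle wells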", "conditions": "growth OD", "note": "Among all 5,500 compounds or so, about 2,000 (36%) were called active. Not shown: some 18% with an inconclusive outcome. The list shows a part of the results. Unmarked numbers belong to inactive results. No stated cut-off is given here; in the data, active means normalized growth mostly below about 0.91 (no sharp cut-off); inconclusive means no clear call, values can overlap the other calls; inactive means mostly above about 0.92."}
{"smiles": "CCC/C=C/C=C/[C@@H]1C[C@@H](O)[C@@H](O)C(=O)[C@H]1C=O", "values": [{"measurement": "normalized growth", "setting": "S. cerevisiae deletion strains, locus YBR021W, strain FUR4, stronger effect = lower value", "value": 1.01}, {"measurement": "normalized growth", "setting": "S. cerevisiae deletion strains, locus YBR229C, strain ROT2, stronger effect = lower value", "value": 0.992}, {"measurement": "normalized growth", "setting": "S. cerevisiae deletion strains, locus YCL029C, strain bik1, stronger effect = lower value", "value": 0.98}, {"measurement": "normalized growth", "setting": "S. cerevisiae deletion strains, locus YDL035C, strain GPR1, stronger effect = lower value", "value": 1}, {"measurement": "normalized growth", "setting": "S. cerevisiae deletion strains, locus YDL074C, strain BRE1, stronger effect = lower value", "value": 1.01}, {"measurement": "normalized growth", "setting": "S. cerevisiae deletion strains, locus YDL101C, strain DUN1, stronger effect = lower value", "value": 0.994}, {"measurement": "normalized growth", "setting": "S. cerevisiae deletion strains, locus YDL185W, strain tfp1, stronger effect = lower value", "value": "0.0596 (active)"}, {"measurement": "normalized growth", "setting": "S. cerevisiae deletion strains, locus YDL192W, strain arf1, stronger effect = lower value", "value": 0.949}, {"measurement": "normalized growth", "setting": "S. cerevisiae deletion strains, locus YDR101C, strain arx1, stronger effect = lower value", "value": 0.978}, {"measurement": "normalized growth", "setting": "S. cerevisiae deletion strains, locus YDR162C, strain NBP2, stronger effect = lower value", "value": 0.982}, {"measurement": "normalized growth", "setting": "S. cerevisiae deletion strains, locus YDR318W, strain mcm21, stronger effect = lower value", "value": 0.959}, {"measurement": "normalized growth", "setting": "S. cerevisiae deletion strains, locus YDR388W, stronger effect = lower value", "value": 0.955}, {"measurement": "normalized growth", "setting": "S. cerevisiae deletion strains, locus YDR502C, strain sam2, stronger effect = lower value", "value": 0.976}, {"measurement": "normalized growth", "setting": "S. cerevisiae deletion strains, locus YEL061C, strain CIN8, stronger effect = lower value", "value": 0.984}, {"measurement": "normalized growth", "setting": "S. cerevisiae deletion strains, locus YER110C, stronger effect = lower value", "value": 0.999}, {"measurement": "normalized growth", "setting": "S. cerevisiae deletion strains, locus YER155C, strain BEM2, stronger effect = lower value", "value": 0.955}, {"measurement": "normalized growth", "setting": "S. cerevisiae deletion strains, locus YER167W, strain BCK2, stronger effect = lower value", "value": 0.976}, {"measurement": "normalized growth", "setting": "S. cerevisiae deletion strains, locus YGL078C, strain dbp3, stronger effect = lower value", "value": 0.94}, {"measurement": "normalized growth", "setting": "S. cerevisiae deletion strains, locus YGL086W, strain mad1, stronger effect = lower value", "value": 0.976}, {"measurement": "normalized growth", "setting": "S. cerevisiae deletion strains, locus YGL248W, strain PDE1, stronger effect = lower value", "value": 1}, {"measurement": "normalized growth", "setting": "S. cerevisiae deletion strains, locus YGR135W, strain pre9, stronger effect = lower value", "value": 0.988}, {"measurement": "normalized growth", "setting": "S. cerevisiae deletion strains, locus YGR252W, strain gcn5, stronger effect = lower value", "value": 1.16}, {"measurement": "normalized growth", "setting": "S. cerevisiae deletion strains, locus YHR030C, strain SLT2, stronger effect = lower value", "value": 0.978}, {"measurement": "normalized growth", "setting": "S. cerevisiae deletion strains, locus YHR079C, strain IRE1 (second series), stronger effect = lower value", "value": 0.981}, {"measurement": "normalized growth", "setting": "S. cerevisiae deletion strains, locus YHR094C, strain hxt1, stronger effect = lower value", "value": 0.97}, {"measurement": "normalized growth", "setting": "S. cerevisiae deletion strains, locus YHR129C, strain ARP1, stronger effect = lower value", "value": 0.99}, {"measurement": "normalized growth", "setting": "S. cerevisiae deletion strains, locus YHR200W, strain rpn10, stronger effect = lower value", "value": 0.972}, {"measurement": "normalized growth", "setting": "S. cerevisiae deletion strains, locus YIL066C, strain RNR3, stronger effect = lower value", "value": 0.971}, {"measurement": "normalized growth", "setting": "S. cerevisiae deletion strains, locus YIL073C, strain SPO22, stronger effect = lower value", "value": 1.03}, {"measurement": "normalized growth", "setting": "S. cerevisiae deletion strains, locus YIL125W, strain kgd1, stronger effect = lower value", "value": "0.853 (active)"}, {"measurement": "normalized growth", "setting": "S. cerevisiae deletion strains, locus YIR030C, strain dcg1, stronger effect = lower value", "value": 0.975}, {"measurement": "normalized growth", "setting": "S. cerevisiae deletion strains, locus YJL095W, strain BCK1, stronger effect = lower value", "value": 1.03}, {"measurement": "normalized growth", "setting": "S. cerevisiae deletion strains, locus YJL134W, strain LCB3, stronger effect = lower value", "value": 0.947}, {"measurement": "normalized growth", "setting": "S. cerevisiae deletion strains, locus YJL168C, strain set2, stronger effect = lower value", "value": 0.973}, {"measurement": "normalized growth", "setting": "S. cerevisiae deletion strains, locus YJL187C, strain SWE1 (second series), stronger effect = lower value", "value": 1.03}, {"measurement": "normalized growth", "setting": "S. cerevisiae deletion strains, locus YJR043C, strain POL32, stronger effect = lower value", "value": 0.99}, {"measurement": "normalized growth", "setting": "S. cerevisiae deletion strains, locus YJR075W, strain HOC1, stronger effect = lower value", "value": 0.977}, {"measurement": "normalized growth", "setting": "S. cerevisiae deletion strains, locus YKL009W, strain mrt4, stronger effect = lower value", "value": "0.76 (active)"}, {"measurement": "normalized growth", "setting": "S. cerevisiae deletion strains, locus YKL068W, stronger effect = lower value", "value": "0.928 (active)"}, {"measurement": "normalized growth", "setting": "S. cerevisiae deletion strains, locus YKL085W, strain MDH1 (second series), stronger effect = lower value", "value": "0.88 (active)"}, {"measurement": "normalized growth", "setting": "S. cerevisiae deletion strains, locus YKL085W, strain MDH1, stronger effect = lower value", "value": "0.88 (active)"}, {"measurement": "normalized growth", "setting": "S. cerevisiae deletion strains, locus YKL190W, strain CNB1, stronger effect = lower value", "value": 0.964}, {"measurement": "normalized growth", "setting": "S. cerevisiae deletion strains, locus YKR001C, strain vps1, stronger effect = lower value", "value": 0.901}, {"measurement": "normalized growth", "setting": "S. cerevisiae deletion strains, locus YLR039C, strain RIC1, stronger effect = lower value", "value": "0.496 (active)"}, {"measurement": "normalized growth", "setting": "S. cerevisiae deletion strains, locus YLR058C, strain SHM2, stronger effect = lower value", "value": 0.99}, {"measurement": "normalized growth", "setting": "S. cerevisiae deletion strains, locus YLR102C, strain apc9, stronger effect = lower value", "value": 0.983}, {"measurement": "normalized growth", "setting": "S. cerevisiae deletion strains, locus YLR262C, strain YPT6, stronger effect = lower value", "value": "0.504 (active)"}, {"measurement": "normalized growth", "setting": "S. cerevisiae deletion strains, locus YLR268W, strain sec22, stronger effect = lower value", "value": "0.829 (active)"}, {"measurement": "normalized growth", "setting": "S. cerevisiae deletion strains, locus YLR330W, strain CHS5, stronger effect = lower value", "value": 0.946}, {"measurement": "normalized growth", "setting": "S. cerevisiae deletion strains, locus YLR342W, strain FKS1 (second series), stronger effect = lower value", "value": 0.948}, {"measurement": "normalized growth", "setting": "S. cerevisiae deletion strains, locus YLR371W, strain rom2, stronger effect = lower value", "value": 0.978}, {"measurement": "normalized growth", "setting": "S. cerevisiae deletion strains, locus YLR418C, strain cdc73, stronger effect = lower value", "value": 0.999}, {"measurement": "normalized growth", "setting": "S. cerevisiae deletion strains, locus YML016C, strain PPZ1, stronger effect = lower value", "value": 0.986}, {"measurement": "normalized growth", "setting": "S. cerevisiae deletion strains, locus YML032C, strain rad52, stronger effect = lower value", "value": 0.954}, {"measurement": "normalized growth", "setting": "S. cerevisiae deletion strains, locus YML124C, strain tub3, stronger effect = lower value", "value": 0.991}, {"measurement": "normalized growth", "setting": "S. cerevisiae deletion strains, locus YMR078C, strain ctf18, stronger effect = lower value", "value": 0.973}, {"measurement": "normalized growth", "setting": "S. cerevisiae deletion strains, locus YMR223W, strain ubp8, stronger effect = lower value", "value": 0.929}, {"measurement": "normalized growth", "setting": "S. cerevisiae deletion strains, locus YMR263W, strain SAP30, stronger effect = lower value", "value": 0.992}, {"measurement": "normalized growth", "setting": "S. cerevisiae deletion strains, locus YMR307W, strain GAS1, stronger effect = lower value", "value": 1.04}, {"measurement": "normalized growth", "setting": "S. cerevisiae deletion strains, locus YNL067W, strain RPL9B, stronger effect = lower value", "value": 0.986}, {"measurement": "normalized growth", "setting": "S. cerevisiae deletion strains, locus YNL153C, strain GIM3, stronger effect = lower value", "value": 1.01}, {"measurement": "normalized growth", "setting": "S. cerevisiae deletion strains, locus YNL233W, strain BNI4, stronger effect = lower value", "value": 0.973}, {"measurement": "normalized growth", "setting": "S. cerevisiae deletion strains, locus YNL250W, strain rad50, stronger effect = lower value", "value": "0.821 (active)"}, {"measurement": "normalized growth", "setting": "S. cerevisiae deletion strains, locus YNL271C, strain bni1, stronger effect = lower value", "value": "0.732 (active)"}, {"measurement": "normalized growth", "setting": "S. cerevisiae deletion strains, locus YNL298W, strain CLA4, stronger effect = lower value", "value": "0.901 (active)"}, {"measurement": "normalized growth", "setting": "S. cerevisiae deletion strains, locus YNL307C, strain MCK1, stronger effect = lower value", "value": 0.954}, {"measurement": "normalized growth", "setting": "S. cerevisiae deletion strains, locus YNL322C, strain KRE1, stronger effect = lower value", "value": 0.984}, {"measurement": "normalized growth", "setting": "S. cerevisiae deletion strains, locus YNR052C, strain pop2, stronger effect = lower value", "value": "0.907 (active)"}, {"measurement": "normalized growth", "setting": "S. cerevisiae deletion strains, locus YOL006C, strain TOP1, stronger effect = lower value", "value": "0.52 (active)"}, {"measurement": "normalized growth", "setting": "S. cerevisiae deletion strains, locus YOL012C, strain htz1", "value": 0.336}, {"measurement": "normalized growth", "setting": "S. cerevisiae deletion strains, locus YOL147C, strain pex11, stronger effect = lower value", "value": 0.986}, {"measurement": "normalized growth", "setting": "S. cerevisiae deletion strains, locus YOR061W, strain CKA2, stronger effect = lower value", "value": 0.986}, {"measurement": "normalized growth", "setting": "S. cerevisiae deletion strains, locus YOR069W, strain VPS5, stronger effect = lower value", "value": 0.979}, {"measurement": "normalized growth", "setting": "S. cerevisiae deletion strains, locus YOR136W, strain idh2, stronger effect = lower value", "value": 0.996}, {"measurement": "normalized growth", "setting": "S. cerevisiae deletion strains, locus YOR144C, strain elg1, stronger effect = lower value", "value": 0.982}, {"measurement": "normalized growth", "setting": "S. cerevisiae deletion strains, locus YOR184W, strain ser1, stronger effect = lower value", "value": 0.938}, {"measurement": "normalized growth", "setting": "S. cerevisiae deletion strains, locus YOR316C, strain cot1, stronger effect = lower value", "value": 0.979}, {"measurement": "normalized growth", "setting": "S. cerevisiae deletion strains, locus YPR119W, strain clb2, stronger effect = lower value", "value": 0.971}, {"measurement": "normalized growth", "setting": "S. cerevisiae deletion strains, locus YPR141C, strain kar3, stronger effect = lower value", "value": "0.804 (active)"}, {"measurement": "normalized growth", "setting": "S. cerevisiae deletion strains, locus YPR163C, strain tif3, stronger effect = lower value", "value": 0.983}, {"measurement": "normalized growth", "setting": "S. cerevisiae deletion strains, locus YPR167C, strain met16, stronger effect = lower value", "value": 0.979}, {"measurement": "normalized growth", "setting": "S. cerevisiae deletion strains, strain wtn01, stronger effect = lower value", "value": 0.973}, {"measurement": "normalized growth", "setting": "S. cerevisiae strains, strain wild type, stronger effect = lower value", "value": 0.971}]}
